Assay results as given in PubChem BioAssay AID588342 (National Center for Advancing Translational Sciences (NCATS), 2011).
About 25,000 (6.9%) of roughly 360,000 compounds were called active. Inconclusive results (about 9%) are left out. The list comes from a sample in which actives are over-represented; it also holds similar structures and randomly drawn compounds. Unmarked numbers belong to inactive results. Calls follow the shape of the dose curve; as a rule, active = well fitted inhibition curve with a large enough effect; inconclusive = small, poorly fitted or top-dose-only effect; inactive = flat fitted curve, though single readings scatter.

Target: Luciferin 4-monooxygenase (Photinus pyralis) (UniProt P08659)
Sequence (P08659 whole entry, looked up): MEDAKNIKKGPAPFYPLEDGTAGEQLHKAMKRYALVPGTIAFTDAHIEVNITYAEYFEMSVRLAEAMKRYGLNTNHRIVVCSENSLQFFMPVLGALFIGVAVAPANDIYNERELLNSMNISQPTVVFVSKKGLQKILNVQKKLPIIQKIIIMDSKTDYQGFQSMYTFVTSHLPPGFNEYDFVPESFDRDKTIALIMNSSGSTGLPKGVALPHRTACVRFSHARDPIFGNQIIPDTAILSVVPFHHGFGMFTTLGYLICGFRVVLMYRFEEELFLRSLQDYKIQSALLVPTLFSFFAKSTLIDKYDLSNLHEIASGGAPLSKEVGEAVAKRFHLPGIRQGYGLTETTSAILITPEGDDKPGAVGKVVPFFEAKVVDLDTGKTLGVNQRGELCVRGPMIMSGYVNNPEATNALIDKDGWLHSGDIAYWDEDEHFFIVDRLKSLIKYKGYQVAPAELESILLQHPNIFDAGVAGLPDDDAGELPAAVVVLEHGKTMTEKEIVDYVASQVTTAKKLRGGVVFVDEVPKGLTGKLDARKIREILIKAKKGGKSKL
Experiment: qHTS profiling assay for firefly luciferase inhibitor/activator using purifed enzyme and Km concentrations of substrates (counterscreen for miR-21 project); also: nearly all actives have a fitted effect of over 55% in size;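 as to activity change, negative = inhibition: plate controls were vehicle for no effect and reference inhibitor for full effect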
Conditions: purified FLuc, luminescence inhibition; series mostly up to 57.5 µM; activity change, negative = inhibition: at the top concentration
Text: MLPCN Grant: 1 R21 NS059478-01 (miR-21 grant) Assay Provider: NCGC NCGC Assay Overview: Firefly (Photinus pyralis) luciferase is one of the most commonly used transcriptional reporters for a number of reasons. It is considered one of the more dynamically responsive reporters -that is, responsive to changes in reporter transcription - as it requires no post-translational modifications and is enzymatically active directly after protein synthesis (Wood, 1998). Additionally, the half-life of the luciferase protein is short relative to other reporter-gene products (Wood, 1995). Whereas reporters with long half-lives potentially allow for increased signal due to accumulation of reporter-gene product, once accumulated in the cell, dynamic changes in reporter-gene expression may be difficult to detect(Fan and Wood, 2007; Almond et al., 2004). It has been shown that wild-type P. pyralis luciferase has a half-life of approximately […] hours in mammalian cells (Thompson et al., 1991). Firefly luciferase reporter-gene assays are also generally considered one of the most sensitive assay types (Wood, 1995; Wood, 1998). Although light produced in a bioluminescence reaction is of lower intensity than that produced during fluorescence emission, this is offset by little to no background light inherent to luminescent assays. Thus the luciferase reporter can be expressed at much lower levels than fluorescent proteins while still providing robust signal. # However, it was initially observed, in 1991, by Thompson et al., that compounds that resemble the substrates of firefly luciferase (FLuc) can act as competitive inhibitors of the enzyme, and that these compounds, upon interaction with luciferase in the cell, can actually stabilize the protein and increase its half-life. Accumulated intracellular FLuc protein can be measured as an increase in luminescence signal, upon addition of detection reagents (which contain high concentrations of FLuc substrates) commonly used in high-throughput screening. In cell-based reporter gene assays that use FLuc as the reporter gene to quantitate the potential influence of a given compound against the target biology, this apparent increase in luminescence can mistakenly be interpreted as identification of a compound that is active against the target of interest. This is the case for the miR-21 FLuc reporter gene assay used to identify inhibitors of the miR-21 pathway (PubChem AID 2289) - compounds of interest will inhibit miR-21 biogenesis/expression or activity, and are identified by causing an increase in luminescence, due to increased FLuc translation. However, FLuc inhibitory compounds that stabilize the FLuc protein will give an identical read-out, making it difficult to distinguish compounds that are active against the target from those active against FLuc. Previous profiling work to determine the prevalence of compounds that affect FLuc enzymatic activity (PubChem AID 411) identified that ~3% of the MLSMR library (then at ~72K) inhibited FLuc. […] Since the MLSMR had grown to ~350K compounds, and since it was expected that a significant percentage of compounds found active in the miR-21 FLuc assay would be FLuc inhibitors, the library was screened for activity against FLuc using a biochemical assay of purified FLuc and KM concentrations of FLuc substrates (D-luciferin and ATP).
NCGC Assay Protocol Summary: Reagents: 50mM Tris acetate, pH 7.5; 10mM Mg acetate; 10uM D-luciferin (Sigma #L9504); 10uM ATP; 0.01% Tween-20; 0.05% BSA; 10nM P. pyralis luciferase (Sigma #L9506) Control compounds used were two known firefly luciferase inhibitors (compounds (2) and (5) in Auld et al., 2010), and DMSO. […]

| Compound | activity change, negative = inhibition | Potency |
| --- | --- | --- |
| Cc1sc(C2C(C#N)=C(N)N(c3cccc(Cl)c3)C3=C2C(=O)CCC3)cc1CN1CCOCC1 (configuration not stated) | 0.0548% (inactive) |  |
| C=CCNc1ncnc2ccc(Br)cc12 | -1.56% (inactive) |  |
| CCC1CCCCN1C(=O)Nc1cccc(NC(=O)N2CCCCC2CC)c1 (configuration not stated) | -7.69% (inactive) |  |
| O=C(O)C1CCCN1S(=O)(=O)c1ccc(Br)cc1 (configuration not stated) | -2.95% (inactive) |  |
| Cc1cc(NC(=O)CSc2nc3ccccc3n2CC(C)C)no1 | -16.7% (inactive) |  |
| COC(=O)c1nc(NC(=O)c2ccc(F)cc2)n[nH]1 | -14.8% (inactive) |  |
| CCCC12CN3CC(CCC)(CN(C1)C3c1c[nH]c3ccc(OC)cc13)C2=O (configuration not stated) | -1.95% (inactive) |  |
| O=C(Nc1ccccc1N1CCN(c2ccccc2)CC1)c1cccc(F)c1 | -0.474% (inactive) |  |
| COc1ccc(Br)cc1C1CC(=O)Nc2c1c(C)nn2-c1nc(C)cc(C)n1 (configuration not stated) | -8.06% (inactive) |  |
| O=C1N=C(N2CCOCC2)CS1 | -0.301% (inactive) |  |
| Cc1csc(NC(=O)CSc2nc(=O)cc(N)n2-c2ccc(F)cc2)n1 | 0.955% (inactive) |  |
| CC(C)(C)c1nnc(N/N=C/c2ccc(O)cc2)n(N)c1=O |  | 13.5 µM (active) |
| CC1=CC(C)(C)N(C(=O)CSc2nnc(-c3ccccc3)o2)c2ccc(C)cc21 | 0.191% (inactive) |  |
| Cc1ccc(OCC(=O)Nc2ccc(-c3nc4ncccc4o3)cc2)cc1 | -2.22% [at 2.3 µM] |  |
| Cc1cc(NC(=O)c2ccccc2C)no1 |  | 15.1 µM (active) |
| CN1CCN(c2ccc(NC(=O)c3cc(Cl)c4c(c3)OCCO4)cc2)CC1 |  | 10.7 µM (active) |
| Cc1ccc(/C=N/NC(=O)C2=NNC(c3ccccc3)(c3ccccc3)C2)c(O)c1 | -13.1% (inactive) |  |
| O=C(NCC(O)c1ccc([N+](=O)[O-])cc1)C1CCCCC1 (configuration not stated) | -1.1% (inactive) |  |
| CCOc1ccc2nc(N3CCCC(C(=O)Nc4cc(C)ccc4C)C3)sc2c1 (configuration not stated) |  | 2.39 µM (active) |
| Cc1ccc(OCCSc2nc3ccc(NC(=O)COc4ccc(C)cc4)cc3s2)cc1 | 1.87% (inactive) |  |
| COc1c(O)cc2oc(-c3ccc(O)c(O)c3)cc(=O)c2c1O |  | 19 µM (active) |
| O=Cc1ccc(Oc2cccc(C(F)(F)F)c2)nc1 | -3.32% (inactive) |  |
| COCCN1C(=O)C(=O)/C(=C(/O)c2ccc(S(=O)(=O)N3CCOCC3)cc2)C1c1ccc(O)c(OC)c1 (configuration not stated) | 3.35% (inactive) |  |
| Cc1cccc(OCCC(=O)OCc2csc(CC(=O)Nc3ccccc3C)n2)c1 | -1.32% (inactive) |  |
| COc1ccc(/C=C2/C(=O)N(c3ccccc3)N=C2C)c(OC)c1 |  | 15.1 µM (active) |
| COC(=O)c1ccc2c(c1)N(CC(=O)Nc1ccc(C)c(C)c1)C(=O)c1ccccc1S2 | -1.58% (inactive) |  |

| Compound | activity change, negative = inhibition | Potency |
| --- | --- | --- |
| c1ccc(-c2cc(-c3ccccc3)[nH]n2)cc1 |  | 7.57 µM (active) |
| Cc1cc(Nc2ccccc2)n(CCC#N)n1 | 5.51% (inactive) |  |
| Cc1cccc(NC(=S)Nc2ccc(Cl)c(Cl)c2)c1 | -9.32% (inactive) |  |
| O=C(CSc1ncn[nH]1)Nc1nc(-c2cccc([N+](=O)[O-])c2)cs1 | -12.7% (inactive) |  |
| O=C(CSc1nnc(C2CC2)n1Cc1ccccc1)Nc1cccnc1Cl | -1.59% (inactive) |  |
| CC(NCC(=O)Nc1ccccc1C(=O)NC1CC1)c1ccccc1Cl (configuration not stated) | -1.23% (inactive) |  |
| O=C(Nc1ccc2sc3ccccc3c(=O)c2c1)c1ccccc1Cl |  | 2.13 µM (active) |
| N#Cc1ccc(C(=O)Nc2cccc3cccnc23)c(F)c1 | 1.03% (inactive) |  |
| O=C(N/N=C/c1ccc(OCC2COCCO2)cc1)c1ccc(Br)cc1 (configuration not stated) | -3.87% (inactive) |  |
| COc1ccc(N2C(=O)CC(Nc3ccc(F)cc3)C2=O)c([N+](=O)[O-])c1 (configuration not stated) | 0.0586% (inactive) |  |
| Cc1cc(C(=O)N/N=C/c2ccccc2[N+](=O)[O-])c(C)o1 |  | 16.9 µM (active) |
| CCOC(=O)c1ccc2c(c1)N(Cc1cccc(OC)c1)C(=O)c1ccccc1S2(=O)=O | 4.9% (inactive) |  |
| CCC1=Nc2cc(C(=O)NCCCOC(C)C)ccc2Sc2ccc(C)cc21 | -18% (inactive) |  |
| CCCCN1Cc2c(nc3cc(-c4ccccc4)[nH]n3c2=O)C1=O |  | 19 µM (active) |
| CC(=O)Nc1ccc(NC(=O)C2CCCN(S(=O)(=O)c3ccc4c(c3)CCCC(=O)N4)C2)cc1 (configuration not stated) | 3.09% (inactive) |  |
| Cc1ccc(N2CCN(C(=O)CCc3c(C)nc4c(c3C)c(=O)n(C)c(=O)n4C)CC2)c(C)c1 | -0.374% (inactive) |  |
| Cc1cccc(OCCSc2nc3ccc(NC(=O)COc4ccccc4C)cc3s2)c1 | -4.35% (inactive) |  |
| Cc1cc(C(=O)Cn2cnc3cc([N+](=O)[O-])ccc3c2=O)c(C)n1CC1CCCO1 (configuration not stated) | -17.8% (inactive) |  |
| O=C(Nc1cccc(C(=O)NC2CC2)c1)c1ccc(F)c(S(=O)(=O)N2CCOCC2)c1 | 1.1% (inactive) |  |
| CN(C)c1nc(=Nc2cccc(Cl)c2)ss1 |  | 3.38 µM (active) |
| C/C(N)=C(/C#N)C(=O)COC(=O)C1CCN(C(=O)c2ccc(Cl)cc2)CC1 | -1.2% (inactive) |  |
| CC(C)C(C)NC(=O)COc1nc2ccccc2nc1N(C)C1CCCCC1 (configuration not stated) | 0.505% (inactive) |  |
| COc1ccccc1NC(=O)c1oc2ccccc2c1NC(=O)COc1ccccc1OC | 4.13% (inactive) |  |
| CSCCC(NC(=O)COc1ccccc1)C(=O)N(C)CC(=O)Nc1ccc(C)cc1 (configuration not stated) | -1.45% (inactive) |  |
| CCCOC(=O)c1c(NC(=O)c2cc3nc(-c4ccc(OC)cc4)cc(C(F)(F)F)n3n2)sc2c1CCCC2 | -5.72% (inactive) |  |
| O=C(NCCS(=O)(=O)N1CCN(c2ccc(F)cc2)CC1)c1ccc2c(c1)OCO2 | 0.656% (inactive) |  |
